Assay results as given in ChEMBL document CHEMBL4513216, “Probing the Open Global Health Chemical Diversity Library for Multistage-Active Starting Points for Next-Generation Antimalarials” (ACS Infect Dis, 2020).
The campaign covered roughly 69,000 compounds. About 8,600 (12%) showed an effect of 50% or more. Only a selection was taken, and strong results are over-represented in it overall.

Test system: Plasmodium berghei
Test: Screen against P. berghei liver stage (PbLuc), transformed with Luciferase, at 10uM
Type: functional, HepG2
Conditions: tested at 10 uM

SMILES	INHIBITION
Cc1cc(S(=O)(=O)N2CCC(N3CCC(O)C3)CC2)c(Cl)cc1Cl (stereo unspecified)	71.1%
N#CCSCCCN1CCN(C(=O)c2ccc(Cl)cc2)CC1	3.47%
Cn1ccc2ccc(C(=O)Nc3nc[nH]n3)cc21	46.4%
Cc1cc(N(C)C)cc(C2CCN(S(=O)(=O)c3cccs3)C2)n1 (stereo unspecified)	46.55%
Cc1c[nH]nc1C1CCN(C(=O)C2CCOCC2)C1 (stereo unspecified)	3.48%
COC(=O)CCN1CCC(C(=O)c2cc(F)ccc2F)CC1	46.9%
CCS(=O)(=O)N1CCCC2(COCCN(c3nncs3)C2)C1 (stereo unspecified)	28.2%
Cn1nccc1CNC(=O)C1CCCCC1	33%
Cc1nc(N2CCOCC2)nc2c1CN(CC(=O)N(C)C)CC2	16.8%
CC(C)c1noc(C(C)N2CCN(Cc3noc(C(C)(C)C)n3)CC2)n1 (stereo unspecified)	-35.7%
CC(C)(C)NCc1ccc(OCc2ccc3c(c2)OCCO3)cc1	-47.8%
Cc1cccc(-c2nccnc2C2CCCN(C)C2)c1 (stereo unspecified)	16.105%
CC(=O)N1CCC(n2nccc2-c2cnc(NCCO)nc2)CC1	33.7%
COC(=O)c1cccc(C(=O)N2CCCCC2CCn2ccnc2C)c1 (stereo unspecified)	17.3%
CNC(=O)C(C)(C)N1CCC[C@H]1C(=O)NCCN(C)C	49.4%
COc1ccc(OC)c(CNC(=O)N2CCC(n3cncn3)CC2)c1	21%
CCN1CCN(C(=O)NCCOc2ccc3c(c2)OCO3)CC1	2.63%
Cc1csc(N2CCCN(CCC(=O)NC(N)=O)CC2)n1	9.54%
CC(C)(C)C(=O)Nc1cnn(-c2ccccc2S(C)(=O)=O)c1	-0.125%
c1ccc(OCCNC2CCCN(Cc3noc(C4CC4)n3)C2)cc1 (stereo unspecified)	-52.5%
Cc1cc(C(F)F)nn1C(C)C(=O)NCc1ncc[nH]1 (stereo unspecified)	-1.21%
CC1COCCN1Cc1nc(C(C)(C)C)no1 (stereo unspecified)	15.2%

SMILES	INHIBITION
CNC(=O)[C@@]12CCC3(CCN(C(=O)C(C)C)CC3)[C@@H]1CN(S(C)(=O)=O)C2	26.3%
O=C(NCc1ccc2c(c1)OCO2)c1ccc(N2CCCCC2)nn1	33.4%
Cc1ccc(C(=O)N2CCn3c(COCC4CC4)cnc3C2C)s1 (stereo unspecified)	-3.24%
Cc1cc2ccccc2n1CC(=O)NCC(=O)N1CCOCC1	8.41%
Cc1cc2c(=O)n3c(nc2s1)CCN(C(=O)c1ccnn1C(C)C)CC3	11.1%
Cc1ccc(CN2CCO[C@@H]3C[C@@H](C(=O)NC(C)C)C[C@H]32)o1	-26.5%
O=C(NCC1(O)CCC1)NC(c1cc(F)ccc1F)C1CC1 (stereo unspecified)	31.2%
c1cnc(N2CCC3(CCN(CC4CCOCC4)CC3)C2)nc1	5.67%
CCCN(C)C(=O)c1ccc2c(c1)[nH]c(=O)n2CCOCC	3.47%
COCCOc1ccc(NC(=O)C2CC(=O)N(C(C)C)C2)cn1 (stereo unspecified)	-21.8%
O=C(CN(CC1CCC1)CC(F)(F)F)N1CCOCC1	22.6%
Cc1ncc(C(=O)OCC2CCN(c3ccccc3)C2)s1 (stereo unspecified)	58.5%
CCCc1noc(CNc2cc(C[S+](C)[O-])ccc2Cl)n1 (stereo unspecified)	30.9%
Cc1ccoc1C(=O)N1C[C@@H](OCC2CC2)[C@H]2OCCC[C@H]21	55.2%
CC(C)Oc1ccc(C(=O)N2CCC(Nc3cccnn3)CC2)cn1	-73.2%
CNC(=O)C1(C)CN(c2nc(C)cc(C)n2)CCO1 (stereo unspecified)	-3.94%
COC(=O)C(C)(C)NC(=O)C1CC(=O)N(CC(F)(F)F)C1 (stereo unspecified)	-28.7%
CCC1=N[C@@]2(CC[C@@H]3CN(C(=O)NCc4cccc(F)c4)C[C@@H]32)C(=O)N1	39.2%
Clc1cccc(C(CNCc2cccnc2)N2CCOCC2)c1 (stereo unspecified)	23.2%
O=C(CC1CCCC1)N1CCCC1c1ccc(CN2CCOCC2)cn1 (stereo unspecified)	30.25%
COc1ccccc1CNc1cnn(CC(F)F)c1	14.5%
CC(O)CN1CCC(CNCc2ccccc2C(F)(F)F)CC1 (stereo unspecified)	0.24%

SMILES	INHIBITION
Cc1cccc(OC2CN(C(=O)C3CC(=O)N(C4CC4)C3)C2)c1 (stereo unspecified)	31.4%
O=C(CCc1ccsc1)N1CCCC(N2CCNC2=O)C1 (stereo unspecified)	-5.26%
O=C(NC(C(=O)Nc1cc[nH]n1)c1ccccc1)C1CCC1 (stereo unspecified)	50.7%
CN(C)CC1COCCN1C(=O)C1(c2cccs2)CCCC1 (stereo unspecified)	36.2%
O=C(NC1CC1)[C@@H]1CCO[C@@H]2CCN(C3CCOCC3)C[C@H]21	-48.2%
COc1ccc(C(=O)N2CCC(Oc3ccc(C)cc3)(C(=O)O)CC2)o1	14.3%
O=C1CNc2ncnc(Nc3cccc(Cn4cccn4)c3)c2N1	46.1%
CCCn1c(C)c(CC(=O)NCCC(N)=O)c2c1CC(C)(C)CC2=O	69.6%
COCc1cncc2c1CCN(C(=O)c1cscn1)C2	21.3%
COC(=O)Cn1c(=O)[nH]c2cn(-c3ccc(Br)cc3)c(=O)n21	-38.6%
COc1ccc(CN2CC(O)CN(C(=O)C3CCC3)CC2=O)cc1 (stereo unspecified)	41.1%
O=C(CCn1ccnc1)N1CC[C@H](Oc2cccc(F)c2)[C@@H](O)CC1	7.3%
CN(Cc1ccc2nsnc2c1)C(=O)Cn1ncc(N(C)C)cc1=O	5.46%
CCN1Cc2nccn2CC(COCc2csc(C)n2)C1 (stereo unspecified)	8.66%
Cc1cccc(-n2ncc3c2CCCC3NCC(C)(C)CO)c1C (stereo unspecified)	58.5%
CCS(=O)(=O)N1CCc2onc(COc3ccccn3)c2C1	3.88%
COCc1c(Cl)cccc1NC(=O)CNC(=O)C(C)(C)C	-17.8%
Cc1ccccc1N1CCN(c2ccncn2)C(C)C1 (stereo unspecified)	63.2%
Cn1cc(C(=O)NC[C@H]2OC[C@@H]3CCN(C4CCOCC4)C[C@@H]32)cn1	45.8%
CC(C)S(=O)(=O)CC(=O)N(Cc1ccsc1)c1ccccc1	54.4%
Cn1cc(CN2CCCC3(CCN(c4nncs4)C3)C2)cn1 (stereo unspecified)	22.4%
CSCc1cc(C(=O)NC2(C#N)CC2)ccc1F	32.3%

SMILES	INHIBITION
CC(C)n1cc(S(=O)(=O)N2CCCCCC2)cn1	33.3%
CCOc1cccc(C(=O)Nc2ccncc2)c1	50.3%
CCn1nc(C)cc1C(=O)NCc1noc(C(C)(C)C)n1	27.5%
Cc1ncccc1-c1cc2cccnc2n1CCCNC(=O)C1CC1	25.8%
CN(C)CCNC(=O)[C@H]1C[C@H]2CN(C(=O)NC3CCCC3)C[C@@H]1O2	6.83%
Cc1nccn1-c1ccc(C(C)NCCC(C)C)cc1 (stereo unspecified)	62.8%
Cc1nc(C)n(CC2CCCN(Cc3cccc(C(N)=O)c3)C2)n1 (stereo unspecified)	-43.5%
O=C(Nc1nc(-c2ccccc2)ns1)N1CCC(CO)CC1	-95.1%
CNC(=O)c1ccc(OC)c(NCc2noc(-c3ccsc3)n2)c1	-48.5%
Cc1noc(C)c1CN1CCC2(CCN(Cc3cccc(F)c3)CC2)C1	60.2%
COc1ccc(-n2cc(CNC(=O)c3ccccn3)nn2)cc1	-15.9%
Cc1ccc(-n2cc(C(=O)NCC(C)Cn3cccn3)nn2)cc1 (stereo unspecified)	27.6%
CCNC(=O)CNC(=O)c1nc(C2CC2)n(-c2ccccc2Cl)n1	-37.6%
CC(C(=O)N1CCCN(c2ccccc2C#N)CC1)n1cccn1 (stereo unspecified)	-6.44%
O=C(CCN1CCCO1)N1CC[C@@H](CNC(=O)N2CCCC2)[C@H](O)C1	43.7%
O=c1[nH]nc2c(N3CCCCCC3)nccn12	47.4%
CN(CCc1ccccn1)C(=O)CCC1CCCN(c2ncccn2)C1 (stereo unspecified)	16.1%
CC(=O)N1CCO[C@@H]2CN(S(=O)(=O)C3CC3)C[C@@H]2C1	50.3%
CCc1cc(NCCc2cccnc2)n2nc(C)c(C)c2n1	-1.6%
CS(=O)(=O)NCC1CCCN(C(=O)c2cc3ccccc3o2)C1 (stereo unspecified)	57.8%
CCn1c(NCC2CCCO2)nc2c(C)nn(C)c2c1=O (stereo unspecified)	25.8%
CCn1ncc2c1CCCC2NCc1ccc(OC)c(C)c1 (stereo unspecified)	38%

SMILES	INHIBITION
CC(=O)N1CCN(Cc2cccc3c2sc2ccccc23)CC(O)C1 (stereo unspecified)	84.6%
COCCN1C(=O)CCC12CCN(C(=O)CNC(C)=O)CC2	-49.2%
COc1c(CNCC(O)c2ccc(C)cc2)c(C(C)C)nn1C (stereo unspecified)	-6.14%
Cc1cnn(CCNc2nc(C)cc(N(C)C)n2)c1	21.5%
Cc1nn(C)c2c(N(C)Cc3cccs3)nc(C3CC3)nc12	-17.2%
CC(=O)N1CCC(C(=O)N2CCOC(CC3CCCCC3)C2)CC1 (stereo unspecified)	54.8%
CO[C@@H]1CCN(Cc2nccs2)C[C@@H]1Cc1cccc(C)c1	54.4%
CC(C)n1c(=O)c2ccccc2n(CCN2CCCCC2)c1=O	3.19%
CC(C)N1CCC(CC(=O)N(C)C(C)c2cncs2)CC1 (stereo unspecified)	-3.58%
CC1c2ncc(CNC(=O)C3CC3)n2CCN1Cc1ccncc1 (stereo unspecified)	6.55%
CCN(CC)CCNC(=O)c1cnc(C(C)(C)C)s1	4.88%
Cc1cnn(CCNCC(=O)NCc2ccccc2)c1	18.4%
Cc1ncc(C(=O)N2CCCC(C(=O)c3nccn3C)C2)c(O)n1 (stereo unspecified)	-6.01%
CC(C)CN1C(=O)C[C@@H]2[C@@H]1CCN2Cc1cccc(C#N)c1	63.7%
CC(C)(C)c1n[nH]cc1CNCC1CCN(C2CC2)C1 (stereo unspecified)	26.3%
Cc1ccc2c(c1)OC(C)CN2C(=O)Cc1ccc(C)nc1 (stereo unspecified)	59.1%
NC(=O)C1CCN(C(=O)CCCc2nnc(-c3ccccc3)o2)C1 (stereo unspecified)	14.4%
CCc1ccc(CNC[C@H]2C[C@@H](CO)N(C)[C@H]2c2ccccc2F)o1	-3.96%
